Giardia killer: Small Molecules that selectively kill Giardia lamblia: qHTS; AID 540267, 2011; 340,000 compounds, 0.15% hits; activity change, % at 7.66 µM, hits read low; Giardia lamblia trophozoite viability; in the data active means activity change below about -80%; inconclusive means between about -30% and that limit;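 further: parasites exposed to compound for two days anaerobically before the ATP read; on the % scale 0 is the no-effect control and ±100 the full control effect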
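Each well holds 100 Giardia trophozoites and compound. After two days (48 hrs) at 37 deg C in anaerobic conditions, ATP is quantified by luminescence.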
Vif-APOBEC3F blk: qHTS for Inhibitors of Vif-A3F Interactions: qHTS. HeLa A3F-eYFP + Vif (tagged APOBEC3F with the HIV-1 protein that degrades it), YFP fluorescence increase. Potency, µM (series often up to 46.1 µM), inactives show at the highest dose activity, negative = active. 390,000 compounds, 0.2% hits. AID 602313, 2012; further: potency means the concentration at half of the fitted maximal effect; % of control where 0% means no effect; nearly all actives have a fitted effect of over 65% in size
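Fluorescence increase (Ex 488/Em 500-530) after overnight compound treatment at 37 deg C flags inhibition of Vif-driven A3F-eYFP loss in stable HeLa A3F-eYFP/Vif cells seeded overnight beforehand.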
Vif-APOBEC3G blk: qHTS for Inhibitors of Vif-A3G Interactions: qHTS. Potency, µM (titrated, usually from 46.1 µM), inactives show top-dose activity, negative = active, most hits filed as inhibitors. HeLa A3G-eYFP + Vif (tagged APOBEC3G with the HIV-1 protein that degrades it), YFP fluorescence, overnight. 410,000 compounds, 0.076% hits; further: potency means the concentration at half of the fitted maximal effect; on the % scale 0 is the no-effect control and ±100 the full control effect; nearly all actives have a fitted effect of over 60% in size
Target sequence (Q9HC16 whole entry, looked up): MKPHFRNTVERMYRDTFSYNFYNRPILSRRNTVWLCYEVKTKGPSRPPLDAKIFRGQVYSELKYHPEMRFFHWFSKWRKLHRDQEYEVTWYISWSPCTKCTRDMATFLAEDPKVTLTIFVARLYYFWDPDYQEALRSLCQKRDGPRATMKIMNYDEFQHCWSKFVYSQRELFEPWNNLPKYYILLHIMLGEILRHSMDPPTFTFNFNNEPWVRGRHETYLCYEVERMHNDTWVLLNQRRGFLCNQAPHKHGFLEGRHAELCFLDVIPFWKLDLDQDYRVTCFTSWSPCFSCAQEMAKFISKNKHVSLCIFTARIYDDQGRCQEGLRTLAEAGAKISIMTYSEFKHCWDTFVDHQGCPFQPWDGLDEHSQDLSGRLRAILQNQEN
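HeLa cells stably expressing Vif and C-terminally eYFP-tagged A3G, seeded overnight at 37 deg C, then exposed to compound by pintool overnight at 37 deg C. Rise in yellow fluorescence (Ex 488/Em 500-530, Acumen) marks blocked Vif-driven A3G degradation.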
MCF10A rerep: A quantitative high throughput screen for small molecules that induce DNA re-replication in MCF 10a normal breast cells; MCF 10A DNA re-replication, Hoechst nuclear intensity, 48 h; Potency, µM (series often up to 46.1 µM), without a hit: at the highest dose activity, positive = re-replication, most hits filed as activators; 350,000 compounds, 2.9% hits; AID 624296, 2012; further: potency means the concentration at half of the fitted maximal effect; % of control where 0% means no effect; nearly all actives have a fitted effect of over 50% in size
SW480 rerep: A quantitative high throughput screen for small molecules that induce DNA re-replication in SW480 colon adenocarcinoma cells | 340,000 compounds, 1.8% hits | Potency, µM (titrated, usually from 46.1 µM), for inactives: at the highest dose re-replication activation, most hits filed as activators | SW480 DNA re-replication, Hoechst DNA content imaging, 48 h; further: potency means the concentration at half of the fitted maximal effect; % of control where 0% means no effect; nearly all actives have a fitted effect of over 55% in size
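Per well, 250 cells were exposed to pinned compound for 48 hr. Nuclear DNA was visualised with Hoechst (40 min, 37 C) and total object intensity recorded by fluorescence scanning.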
IL-1B inflam inh: qHTS for Inhibitors of Inflammasome Signaling: IL-1-beta AlphaLISA Primary Screen; 360,000 compounds, 4.7% hits; activity change, % at 57.5 µM; THP-1 LPS/ATP IL-1B secretion, AlphaLISA, 16 h; active compounds read low; in the data active means activity change below about -50%; inconclusive means mostly about -30% to -49%; further: on the % scale 0 is the no-effect control and ±100 the full control effect
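Secreted IL-1B measured by AlphaLISA bead assay after 16 h compound exposure of THP-1 cells; compounds (final up to 57.5 uM) added 1 h before LPS (250 ng/mL) and ATP (1.25 mM) stimulation; lower signal means less secretion.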
An asterisk follows results filed as active; u = inconclusive; x = no result given; [ ] = another dose, or the depositor's remark. Only some compounds are listed: those with a hit (about 6.9% of all), similar ones and a draw of the others. Unless noted, the call rests on the fitted dose curve; in most records, active means well fitted curve in the direction sought with a large enough effect; inconclusive means small, poorly fitted or top-dose-only effect, or another doubt; inactive means no such curve, though single readings can be large; an effect the other way counts as inactive or inconclusive.

SMILES	Giardia killer	Vif-APOBEC3F blk	Vif-APOBEC3G blk	MCF10A rerep	SW480 rerep	IL-1B inflam inh
CCOC(=O)c1c(C)[nH]c(C)c1S(=O)(=O)N1CCC(C(=O)NCc2ccc(F)cc2)CC1	x	3%	0%	x	x	x
O=C(NCCCN1CCCC1)c1ccc2c(Cl)c3c(nc2c1)CCCC3	4	-8%	1%	12%	-8%	x
CCOC(=O)c1nc(NCCc2ccccc2)sc1C	12	-3%	10%	2.1µM*	6%	-27
Cc1cccc(-c2noc(-c3ccc(N4CCN(C)CC4)c([N+](=O)[O-])c3)n2)c1	x	-6%	4%	x	x	x
O=C1OC(Nc2ccc(F)cc2F)c2ccccc21 (centres undefined)	-3	9%	4%	2%	-2%	27
NC(=O)COc1ccccc1C(=O)Nc1ccccc1	x	x	1%	x	x	x
CN(C)CCN(C(=O)c1ccc2ccccc2c1)c1nc2ccc(F)cc2s1	-10	-1%	2%	-6%	-1%	-19
CC1(C(=O)NCc2ccccc2Br)CCN1Cc1c(F)cccc1F (centres undefined)	x	x	0%	x	x	-21
OC(COC(c1ccccc1)c1ccccc1)CN1CCOCC1 (centres undefined)	-14	3%	2%	-5%	-39%	-3
CCCCN1C(=O)c2[nH]nc(-c3ccccc3O)c2C1c1ccc(C(C)(C)C)cc1 (centres undefined)	x	4%	3%	x	x	x
CCOC(=O)c1cnc2c(C)cc(Cl)cc2c1N1CCN(C)CC1	9	-6%	0%	2%	-6%	-64*
O=c1[nH]c2cc3c(cc2cc1C(c1nnnn1Cc1ccccc1)N1CCCCCC1)OCCO3 (centres undefined)	2	-4%	0%	u	21µM*	-15
NC(=O)CC(NC(=O)Cc1ccc(Br)cc1)c1ccc(NCc2ccc(F)cc2)c([N+](=O)[O-])c1 (centres undefined)	5	11µM*	u	-27%	-19%[9.22 µM]	24
Fc1ccccc1N=C1NN=C(c2ccccc2)CS1	-11	-4%	-10%	u	u	-90*
O=C(CNc1cccc(F)c1)Nc1cccc(S(=O)(=O)N2CCCCC2)c1	-4	6%	0%	-4%	-52%	22
CC(C)OC(=O)c1cc(C(=O)c2cc(F)ccc2O)coc1=N	-2	11µM*	u	4%	-8%	15
Cc1ccc(-n2c(SCC(N)=O)nc3c(c2=O)C2(CCCC2)Cc2ccccc2-3)cc1	-8	4%	-3%	u	0%	-63*
CCCCCCN(C(=O)CCl)c1ccccc1	1	3%	u	u	9.2µM*	-67*
CC(=O)Nc1cc(Br)ccc1O	-19	4%	9%	0.73µM*	-11%	1
CCOc1cc2c(cc1O)C(=NO)CC1C2CCC2(C)C(O)CCC12 (centres undefined)	0	-8%	-47%	u	u	-1
CCN1CCN(CCCNC(=O)Cn2c(-c3cccs3)cc3cc(F)ccc32)CC1	x	-9%	6%	x	x	x
Cc1cc(C)nc(SCC(=O)Nc2ccc3c(c2)OCO3)n1	-3	1%	0%	1%	-6%	-83*
CCOc1cc(C2C3=C(CCCC3=O)Nc3ccc4ncccc4c32)ccc1O (centres undefined)	1	-20%	u	u	18µM*	22
O=C(O)[C@H](CC(=O)N1C[C@H]2CCCC[C@H]2C1)Cc1ccccc1	x	x	x	1%	1%	x
COc1ccc(/C=C/C(=O)c2cc(F)ccc2OC(=O)c2ccccc2OC)cc1OC	-12	4%	u	13µM*	u	-100*
SMILES	Giardia killer	Vif-APOBEC3F blk	Vif-APOBEC3G blk	MCF10A rerep	SW480 rerep	IL-1B inflam inh
C#CC[N+](C)(C)CCCCCCCC	-4	6%	-1%	11%	-1%	-54*
COCCNC(=O)C1(C(F)(F)F)C/C(=C/CCO)CCCO1 (centres undefined)	-14	x	4%	x	x	x
O=C(Cn1cc(C(=O)C2CC2)c2ccccc21)Nc1ccc(Br)cc1	x	4%	-3%	x	x	x
CC(C)OC(=O)c1cccc(C(=O)OCc2ccco2)n1	5	-9%	-29%	u	u	-74*
CN(C)c1ccc(P(=O)(OC2CCCCC2)C(Nc2ccccc2)c2cccnc2)cc1 (centres undefined)	-5	0%	0%	5%	0%	-52*
O=C(CCNc1ccccc1)c1cccc([N+](=O)[O-])c1	-3	-3%	4%	3.7µM*	8.2µM*	-5
CN(C)CCCN(C(=O)c1cc(-c2cccs2)nc2ccccc12)c1nc2c(F)cccc2s1	-3	-7%	u	u	u	-74*
CCn1ncc(Br)c1C(=O)Nc1ccc(OC(F)(F)F)cc1	32	-5%	2%	-11%	-8%	1
COc1ccc(NC(=O)N(Cc2cc3cc(C)ccc3[nH]c2=O)CC2CCCO2)cc1 (centres undefined)	-10	3%	-29%	u	u	u
Cc1ccc(NC(=O)c2ccc(Nc3c([N+](=O)[O-])cc([N+](=O)[O-])cc3[N+](=O)[O-])cc2)cc1	u	6%	-15%	u	u	-103*
O=C(C[n+]1ccccc1)N/N=C/c1cc(Br)cc(Br)c1O	10	9%	3%	u	u	85
Cc1ccc(C)c(SCC(=O)Nc2cccc(S(=O)(=O)N3CCOCC3)c2)c1	-4	-9%	0%	2%	-4%	-16
O=S(=O)(c1ccc(Cl)cc1)N1CCN(c2nc(-c3cccc(Br)c3)nc3ccccc23)CC1	3	x	-1%	x	x	x
Oc1ccccc1CNc1ccc(Br)cn1	-8	x	-11%	u	0%	-114*
O=C(CSc1cccc2cccnc12)Nc1ccc(S(=O)(=O)N2CCOCC2)cc1	-28	0%	-9%	-9%	u	-101*
COc1ccc(-c2oc3ncnc(NCCN4CCOCC4)c3c2-c2ccc(OC)cc2)cc1	6	1%	0%	u	8%	18
O=C(Nc1ccc(Cl)cc1)c1cnn2c1NC(c1ccccc1)=CC2c1ccccc1 (centres undefined)	x	u	-12%	x	x	x
COc1ccc2[nH]c(C)c(C(=O)CNc3nccs3)c2c1	x	x	-1%	x	x	x

Compound activity as filed in PubChem.
